Screening results from PubChem BioAssay.
HTT prom inh = HTT promoter inhibition. HEK293 HTT promoter firefly luciferase reporter, 24 h. Potency, µM (series often up to 57.5 µM), for inactives: top-dose activity change, negative = inhibition, actives largely listed as inhibitors. actives 0.93% (n = 48,000). AID 1508623; note: nearly all actives have a fitted effect of over 50% in size
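Luminescence was read after Dual-Glo reagent and a 10 min room-temperature incubation. Values were normalized to vehicle (0% activity) and zero RLU (-100% activity). Reporter HEK293 cells had been exposed to compounds (up to 57.5 uM final) for 24 h.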
HTT-AS act = HTT-AS promoter activation; HEK293 HTT-AS promoter firefly luciferase reporter, 24 h; response scale: percent change from vehicle, -100% = no light; Potency, µM (doses to about 57.5 µM), for the others: top-dose activity change, positive = activation, hits mostly activators; actives 0.24% (n = 48,000); AID 1508624; note: nearly all actives have a fitted effect of over 55% in size
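HEK293 cells carrying firefly luciferase reporters were seeded at 2,500 per well in Opti-MEM and cultured for 24 h. They were then treated with compounds at up to 57.5 uM final for 24 h at 37 degrees C before Dual-Glo luminescence readout.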
FH mod = Identification of activators of human fumarate hydratase by quantitative high-throughput screening; Fumarate hydratase, mitochondrial (Homo sapiens), P07954; FH coupled MDH/diaphorase resazurin fluorescence, 15 min; Potency, µM (series often up to 79.9 µM), for the others: top-dose activity change, negative = inhibition, most hits filed as inhibitors; actives 0.22% (n = 54,000); AID 1347055, 2019; note: % is set by controls: 0 for no effect and ±100 for the full control effect; the screen sought activators but most active calls are inhibition curves; nearly all actives have a fitted effect of over 45% in size
Target sequence (P07954 whole entry, looked up): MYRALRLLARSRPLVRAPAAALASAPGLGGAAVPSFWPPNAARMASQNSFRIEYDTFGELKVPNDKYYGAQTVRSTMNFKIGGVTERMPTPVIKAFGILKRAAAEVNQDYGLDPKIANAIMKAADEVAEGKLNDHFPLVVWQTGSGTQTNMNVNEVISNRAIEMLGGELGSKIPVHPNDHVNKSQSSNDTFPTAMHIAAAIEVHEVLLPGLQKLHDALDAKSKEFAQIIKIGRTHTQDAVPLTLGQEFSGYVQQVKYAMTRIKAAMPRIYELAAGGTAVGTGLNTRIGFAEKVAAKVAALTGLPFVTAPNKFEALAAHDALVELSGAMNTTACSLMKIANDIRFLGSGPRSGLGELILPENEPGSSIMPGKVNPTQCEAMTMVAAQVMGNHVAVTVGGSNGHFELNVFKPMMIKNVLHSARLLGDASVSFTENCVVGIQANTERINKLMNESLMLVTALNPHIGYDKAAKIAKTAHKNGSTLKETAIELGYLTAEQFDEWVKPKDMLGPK
* hit, by the source's call; ? = inconclusive; · = not tested or not shown; [ ] = another dose, or the depositor's remark. Rows were chosen to be rich in hits. Some 1.3% of all compounds tested hit in one or more screens of this group. Calls come from the whole dose curve; as a rule, active = well fitted curve in the direction sought with a large enough effect; inconclusive = small, poorly fitted or top-dose-only effect, or another doubt; inactive = no such curve, though single readings can be large; an effect the other way counts as inactive or inconclusive. Potency is the fitted concentration of half-maximal effect.

SMILES | HTT prom inh | HTT-AS act | FH mod
CCc1ccc(NC(=O)C2CCN(c3nc(-c4ccc(OC)cc4)no3)CC2)cc1 | ? | -48% | 9%
Cc1ccccc1NCc1cccn1-c1nnc(N2CCC(C)CC2)s1 | -14% | -4% | -10%
COc1cccc2sc(N3CCN(C(=O)CCS(=O)(=O)c4ccc(F)cc4)CC3)nc12 | 22µM* | -38% | 2%
Cc1ccc(Cn2c(SCc3ccc(C(=O)N4CCCCCC4)cc3)nc3ccncc32)cc1 | 32µM* | -46% | -4%
CC1CN(CC(=O)Nc2ccc3c(c2)Cc2cccc(-c4cc(=O)cc(N5CCOCC5)o4)c2S3)CC(C)O1 (stereo unspecified) | · | · | -15%
C=C1CCC2C(OC(=O)C2(O)COC(C)=O)C2C(=C)C(O)CC12 (stereo unspecified) | · | · | -7%[53.3 µM]
